This is a sample that favours compounds with a hit; in the whole collection about 5.4% have one here.
CtBP-E1A blk – qHTS Assay for Inhibitors of the CtBP/E1A Interaction. CtBP / adenovirus E1A interaction (AlphaScreen). AlphaScreen GST-E1A/His-CtBP binding, 1536-well; hits give low values. activity change, % (test concentration not listed). 340,000 tested, 0.49% active. AID 651724, 2012; in the data active means activity change below about -65%; inconclusive means mostly about -30% to -63%; further: on the % scale 0 is the no-effect control and ±100 the full control effect
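GST-E1A and His-tagged CtBP (125 nM each as 5X stock) were preincubated with pin-transferred compound for 2 h at 37 °C in the dark, then glutathione donor and nickel acceptor beads were added for 1 h before AlphaScreen reading.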
p53 reactivator – qHTS assay for re-activators of p53 using a Luc reporter | H1299 p53-A138V BP100-luciferase reporter, luminescence, 24 h | Potency, µM (highest dose often 92.2 µM), for the others: top-dose activity change, positive = activation, actives largely listed as activators | 320,000 tested, 0.063% active; further: potency means the concentration at half of the fitted maximal effect; % of control where 0% means no effect; nearly all actives have a fitted effect of over 45% in size
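H1299 (p53-null), stable ts p53-A138V + BP100-Luc; 1000 cells/well, Opti-MEM/10% FBS; cpd 4 pt, 1:5; 24 h, 37 deg C, 5% CO2; detection reagent 10 min RT; luminescence.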
RORg inh – qHTS for inhibitors of ROR gamma transcriptional activity | 310,000 tested, 5.4% active | Drosophila S2 Gal4-RORgamma UAS-luciferase reporter, 20 h | Potency, µM (series often up to 53.6 µM), for inactives: at the highest dose activity change, negative = inhibition, hits mostly inhibitors | AID 2551, 2010 | Nuclear receptor ROR-gamma (Mus musculus), P51450; further: potency means the concentration at half of the fitted maximal effect; on the % scale 0 is the no-effect control and ±100 the full control effect; nearly all actives have a fitted effect of over 60% in size
Target sequence (P51450 whole entry, looked up, the tested form may be a part): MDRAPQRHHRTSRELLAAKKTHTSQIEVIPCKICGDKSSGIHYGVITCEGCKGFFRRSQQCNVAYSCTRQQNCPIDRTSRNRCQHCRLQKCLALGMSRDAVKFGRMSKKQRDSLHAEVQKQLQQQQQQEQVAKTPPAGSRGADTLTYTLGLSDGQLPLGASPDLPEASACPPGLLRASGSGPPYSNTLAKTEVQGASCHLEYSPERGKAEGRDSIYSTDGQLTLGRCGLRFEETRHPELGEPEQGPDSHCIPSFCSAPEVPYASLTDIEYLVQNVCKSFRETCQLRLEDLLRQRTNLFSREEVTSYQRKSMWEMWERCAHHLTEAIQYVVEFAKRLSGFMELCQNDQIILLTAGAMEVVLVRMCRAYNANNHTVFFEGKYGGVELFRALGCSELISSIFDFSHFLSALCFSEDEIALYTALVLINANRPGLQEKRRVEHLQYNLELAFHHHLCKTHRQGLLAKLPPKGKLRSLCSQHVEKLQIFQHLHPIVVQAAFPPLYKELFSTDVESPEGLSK
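A Gal4/UAS one-hybrid system in insect cells: metallothionein-promoter Gal4–ROR gamma fusion plus Photinus luciferase reporter. Copper sulfate 700 uM final, 20 hr ambient incubation, luminescent detection after 10 min with reagent.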
VP16 counter – VP16 counterscreen qHTS for inhibitors of ROR gamma transcriptional activity; Drosophila S2 Gal4-VP16 UAS-luciferase, luminescence, 20 h; Potency, µM (series often up to 53.6 µM), for inactives: at the top dose activity, negative = inhibition, usual class: inhibitors; 310,000 tested, 3.5% active;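 further: Gal4-VP16 expression switched on by copper sulfate through the metallothionein promoter; potency means the concentration at half of the fitted maximal effect; on the % scale 0 is the no-effect control and ±100 the full control effect; nearly all actives have a fitted effect of over 50% in size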
Six1-Eya2 inh – qHTS Assay for Inhibitors of the Six1/Eya2 Interaction; Homeobox protein SIX1 (Homo sapiens) + Protein phosphatase EYA2 (Homo sapiens), …; AlphaScreen GST-Six1/His-Eya2 binding, biochemical; hits give low values; activity change, % (concentration not given with the values); 360,000 tested, 0.56% active; AID 651725, 2012; in the data active means activity change below about -65%; inconclusive means mostly about -30% to -63%; further: on the % scale 0 is the no-effect control and ±100 the full control effect
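Homogeneous AlphaScreen proximity assay pairing GST-Six1 with His-tagged Eya2 (added as 5X mix: 250 nM and 500 nM) in 50 mM Tris pH 8.0, 300 mM NaCl, 1 mM TCEP. Glutathione donor and nickel acceptor beads; 1 h, 37 °C, dark.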
* hit, by the source's call; u = inconclusive; x = no result shown; [ ] = dose if it differs, or a comment. Unless noted, the call rests on the fitted dose curve; in most records, active means well fitted curve in the direction sought with a large enough effect; inconclusive means small, poorly fitted or top-dose-only effect, or another doubt; inactive means no such curve, though single readings can be large; an effect the other way counts as inactive or inconclusive.

SMILES | CtBP-E1A blk | p53 reactivator | RORg inh | VP16 counter | Six1-Eya2 inh
C/C(=N\NC(=O)C1CCCN(S(=O)(=O)c2ccccc2)C1)c1ccccn1 (stereo unspecified) | -90.4* | 12.8% | 2.82µM* | 5.01µM* | -86.1*
CCCCC(=O)N1C/C=C\C(c2ccc(OC)cc2)N(Cc2ccc(F)cc2)C(=O)[C@H]1Cc1ccccc1 (stereo partly specified) | -15.5 | 1.8% | u | u | -1.4
CC1(C(=O)NS(=O)(=O)c2cccc(OC(F)F)c2)CCN1C(=O)c1ccco1 (stereo unspecified) | 9.4 | x | x | x | 8.5
O=C(Nc1ccccc1C(=O)N/N=C/c1ccncc1)c1ccccc1 | 3.3 | -5.6% | 8.91µM* | u | 4.9
O=C(O)[C@H]1CCCN(CCC=C(c2ccccc2)c2ccccc2)C1 | x | x | -1.5% | 2.8% | x
COc1ccc(OCCn2ccnc2)cc1 | 6.6 | x | -0.5% | -11.0% | 2.0
COC(=O)c1ccc2c(=O)n(-c3ccc(OC)cc3)c(=S)[nH]c2c1 | 0.5 | -2.6% | 2.82µM* | 5.62µM* | -3.0
CC(/C=N/Nc1nc(C)cc(C)n1)=C\c1ccc(C(C)C)cc1 | -7.6 | u | 11.2µM* | u | -0.9
CN(C)c1ccc(C(=O)Nc2nnc(-c3ccc(Cl)cc3)o2)cc1 | -3.9 | 1.2% | 0.501µM* | 0.501µM* | -9.3
O=C(CN1CCN(Cc2ccccc2)CC1)N/N=C/c1ccc(Br)s1 | -2.4 | -5.0% | 5.62µM* | 10µM* | 2.2
CCn1c2ccccc2c2n[nH]c(=S)nc21 | x | -0.1% | 3.98µM* | 8.91µM* | u
CCC(=O)OC1C2CC3=C4CC(=O)OC(c5ccoc5)[C@]4(C)CCC3[C@@](C)(C2=O)C(CC(=O)OC)C1(C)C (stereo partly specified) | x | x | -1.3% | 0.2% | x
NCc1csc(Nc2nncc3ccccc23)n1 | -29.9 | x | x | x | -10.0
COC(=O)c1ccccc1NS(=O)(=O)c1c(C)noc1C | 6.4 | -1.6% | -6.7% | 2.4% | -0.2
O=C(CSC1=NCCS1)N1CCN(c2ccccc2)CC1 | -1.5 | 35.5µM* | -10.7% | 3.2% | 2.7
O=C(NC(=S)NCC1CCCO1)C(c1ccccc1)c1ccccc1 (stereo unspecified) | -5.6 | 5.1% | 7.08µM* | 6.31µM* | 0.2
CCCCNC(=O)CNC(=S)N(Cc1ccccc1F)C1CCCCC1 | 0.0 | 1.4% | 12.6µM* | -15.4% | -3.2
O=C(N/N=C/c1ccc2c(c1)OCO2)c1cccnc1 | -0.1 | 26.7% | -22.7% | 18.0% | 2.3
Cc1cccc(NC(=O)CN2NS(=O)(=O)c3ccccc3C2=O)c1 | 1.2 | 5.4% | u | 14.3% | 1.3
CCNC(=S)NNC(=O)c1csc2ccccc12 | 9.8 | -0.8% | u | -17.7% | -1.1
Cc1oc2c(c1C(=O)c1ccc(Cl)cc1)C(=O)C(=O)c1ccccc1-2 | -1.5 | -2.3% | 5.62µM* | 6.31µM* | -0.7
COC(=O)Cc1ccc(NC(=S)NCCC(C)C)cc1 | 13.8 | 22.5% | 10µM* | u | 5.2
CCn1c(SCC(=O)Nc2ccccc2C)nnc1-c1ccccc1O | 1.6 | 2.7% | -17.3% | 0.0%[0.365 µM] | -1.8
Cc1ccc(/C=C/C(=O)NC2CCCCCCC2)o1 | -11.9 | -27.3% | -91.9% | 12.6µM* | -3.1
Cc1cccc(NC(=S)NC(=O)C2CC2)c1 | x | 25.1µM* | 7.94µM* | u | x
SMILES | CtBP-E1A blk | p53 reactivator | RORg inh | VP16 counter | Six1-Eya2 inh
CCn1c(-c2csc3c2CCCC3)n[nH]c1=S | -14.2 | 5.4% | 3.98µM* | 4.47µM* | -2.8
COc1cc(OC)cc(C(=O)NNC(=S)NC2CC2)c1 | 0.7 | 8.3% | -32.3% | -15.0% | -0.7
Cc1noc(C)c1-c1nccc(NC2CC2)n1 | x | x | -5.5% | 1.0% | x
C=CCn1c(C)cc(C2=NNC(=NCc3ccccc3)SC2)c1C | -5.4 | 1.5% | 23.5% | -5.1%[10 µM] | -8.1
COC(=O)c1cc(NC(=O)c2ccccc2)c(=O)oc1C | 2.6 | 4.5% | -1.8% | 20.5% | -3.2
Cc1c(Cl)cccc1NC(=S)NCc1ccc(F)cc1 | -1.1 | x | 2.24µM* | 5.01µM* | -14.9
COc1cccc(/C=N/n2c(C3CCCCC3)n[nH]c2=S)c1 | x | -2.5% | 4.47µM* | 10µM* | -8.3
Cc1ccccc1NC(=O)CSc1nc2ccccc2c(=O)n1C | -5.5 | -52.9% | u | 11.2µM* | 5.0
Oc1ccccc1C=NN=Cc1c(O)ccc2ccccc12 | 0.0 | x | x | x | 29.6
CC(=NNC(=S)N(Cc1ccccn1)Cc1ccccn1)c1cnccn1 | -3.1 | x | x | x | -90.2*
Cc1cccc2c1-c1sc(C(=O)Nc3ccccc3N3CCN(C)CC3)cc1CO2 | 2.0 | -8.7% | u | -13.1% | -8.3
Cc1cc(C)nc(NC(=O)/C=C/c2ccccc2Cl)n1 | 1.8 | u | u | 2.2% | -2.8
COc1ccc(-n2c(-c3ccc(C(C)(C)C)cc3)n[nH]c2=S)c(OC)c1 | -7.5 | x | x | x | -11.9
Cc1ccc2[nH]c(C(=O)O)c(-c3ccccc3)c2c1 | -2.6 | 1.2% | 13.7% | 11.8% | -6.5
CN=CC1=C(O)c2ccccc2C1=O | 0.6 | 21.2% | 14.7% | -5.7% | 4.3
O=C(NC(=S)NNC(=O)c1ccccc1O)c1cccnc1 | x | 1.8% | -37.2% | -1.4% | -89.9*
c1ccc(-c2nc(N3CCOCC3)c3ccccc3n2)nc1 | u | 4.4% | 2.51µM* | 5.62µM* | u
S=C(NCCCn1ccnc1)NC1CCCCC1 | 10.1 | 7.9% | 28.9% | 1.1% | 19.9
CC1(C)CC(=O)c2c(O)c(-c3ccccc3)c(=O)n(-c3ccccc3)c2C1 | -9.8 | 1.9% | -18.7% | -1.6% | -3.4
CCOc1cc(NC(=S)NC)c(OCC)cc1NC(=O)c1ccc(OC)cc1 | 14.1 | -3.9% | 10µM* | u | -4.7
Cc1nn(C)c(C(=O)N/N=C/c2ccc(-c3ccccc3)cc2)c1Cl | 3.6 | 4.8% | 8.91µM* | 11.2µM* | 1.6
O=C(NCc1ccco1)c1cc([N+](=O)[O-])cc([N+](=O)[O-])c1 | 1.1 | -1.7% | -28.0% | 8.5% | -2.3
Cc1ccnc(NC(=S)NC(=O)/C=C/c2ccccc2)c1 | 4.8 | 11.2% | 2.82µM* | u | -1.4
COc1ccc(Cc2c(C3CCCCC3)nc3cc(C)c(Br)c(C)n23)c(C)c1 | -5.2 | x | x | x | -4.5
CC(NC(=O)c1ccccc1Cl)NC(=O)c1ccccc1Cl | -10.6 | u | -1.0% | -1.9% | 10.4

Assay outcomes as filed in PubChem BioAssay.
